The record followed here is PubChem BioAssay (Tox21).

A short description of experiment [1]: Nuclear factor erythroid 2-related factor 2/antioxidant responsive element (Nrf2/ARE) small molecule agonists: qHTS cell viability counter screen in human keratinocytes (AID 1919968; active means well fitted curve in the direction sought with a large enough effect in the repeat runs; an effect the other way counts as inactive or inconclusive; further: nearly all actives have a fitted effect of over 55% in size; further: potency means the concentration at half of the fitted maximal effect). In a few lines:
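Seed 1,500 KeratinoSens cells per well, then incubate 5 h at 37 C/5% CO2. Add compounds in DMSO and incubate 23 h. Add CellTiter-Fluor, wait 1 h and read fluorescence.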

Experiment [2] in a line: Nuclear factor erythroid 2-related factor 2/antioxidant responsive element (Nrf2/ARE) small molecule agonists: luciferase reporter gene qHTS assay in human keratinocytes (AID 1919969; further: nearly all actives have a fitted effect of over 35% in size; further: potency means the concentration at half of the fitted maximal effect). (In a reporter assay the amount or activity of a reporter protein is the signal.)
Experiment [3] deals with Gonadotropin-releasing hormone receptor (Homo sapiens) (UniProt P30968). In words: Human gonadotropin-releasing hormone receptor (GnRHR) small molecule agonists, calcium flux assay in GnRHR-HEK293 cells (AID 1920063). Further: nearly all actives have a fitted effect of over 35% in size. The method in brief: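 Cells: HEK293 stably expressing human GnRHR. Steps: overnight (18 h) culture, 1 h calcium dye loading at 37 C, compound addition, kinetic fluorescence read at 480/540 nm. Each compound tested at 15 concentrations in triplicate.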
(A change in cytosolic calcium serves as a functional read-out for many receptors and channels.)

Experiment [4] deals with KiSS-1 receptor (Homo sapiens) (UniProt Q969F8). Nature of the experiment: Human kisspeptin (KISS1R) small molecule agonists, calcium flux assay in KISS1R-HEK293 cells (AID 1920064; active means well fitted curve in the direction sought with a large enough effect in the repeat runs; an effect the other way counts as inactive or inconclusive). The method in brief: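 Cells plated and incubated 18 h; dye added, 1 h at 37 C; compounds in DMSO pinned in; signal read at 480/540 nm every second for 3 min. Each compound tested at 15 concentrations in triplicate.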

Experiment [5] is described as follows: p53 small molecule agonists, cell-based qHTS assay with human liver microsomes (AID 1963577).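 Further: p53 response element beta-lactamase reporter cells with liver microsomes plus NADPH.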 The method in brief: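 Metabolically competent format: test substances, human liver microsomes and NADPH (both 0.5 mg/mL final) incubated with p53RE-bla cells 16 h at 37 C. Beta-lactamase reporter signal then quantified by fluorescence.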
(Quantitative high-throughput screening tests each substance at several concentrations.)

The nature of experiment [6]: p53 small molecule agonists, cell-based qHTS assay with human liver microsomes: qHTS cell viability counter screen (AID 1963579). Further: nearly all actives have a fitted effect of over 45% in size. In a few lines: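 Tox21 library compounds, delivered from DMSO stocks, were tested on p53RE-bla cells together with 0.5 mg/mL human liver microsomes and 0.5 mg/mL NADPH (final) over 16 h at 37 C; CellTiter-Glo luminescence served as the cytotoxicity measure.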

The nature of experiment [7]: p53 small molecule agonists, cell-based qHTS assay with rat liver microsomes: qHTS cell viability counter screen (AID 1963580). Further: nearly all actives have a fitted effect of over 45% in size. Further: potency means the concentration at half of the fitted maximal effect. The method in brief:
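Intracellular ATP, by CellTiter-Glo luminescence, defines viability. HCT-116 p53RE-bla cells, 4,000 per well, were compound-treated in the presence of rat liver microsomes and NADPH for 16 h at 37 C.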

Experiment [8] is described as follows: p53 small molecule agonists, cell-based qHTS assay: qHTS cell viability counter screen (AID 1963581). Further: nearly all actives have a fitted effect of over 45% in size. In a few lines: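 Cells: HCT-116 with p53 response element-driven beta-lactamase. Treatment: 16 h, 37 C, compounds in DMSO. Read: CellTiter-Glo luminescence after 30 min RT.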
A short description of experiment [9]: p53 small molecule agonists, cell-based qHTS assay (AID 1963582; active means well fitted activation curve with a large enough effect in the signal ratio in the repeat runs, not every such curve was filed as active; the % refers to the signal ratio). The method in brief:
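Quantitative HTS in p53RE-bla cells: after a 5 h settling period, compounds delivered in DMSO were left on cells for 16 h at 37 C, and reporter induction was measured as fluorescence following 2 h substrate loading.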

Experiment [10] deals with 5-hydroxytryptamine receptor 2A (Homo sapiens) (UniProt P28223). In words: 5-hydroxytryptamine receptor 2A (HTR2A) small molecule antagonists, cell-based qHTS assay (AID 1963586). Further: nearly all actives have a fitted effect of over 45% in size. Further: potency means the concentration at half of the fitted maximal effect. In a few lines: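 Antagonist-mode intracellular calcium assay: DOI (4 nM) added after 5 min compound pre-incubation at room temperature to dye-loaded HTR2A-CHO cells. Fluorescence followed for 3 min, sampled every second.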

Experiment [11] shares this target. Nature of the experiment: 5-hydroxytryptamine receptor 2A (HTR2A) small molecule agonists, cell-based qHTS assay (AID 1963587). Further: nearly all actives have a fitted effect of over 30% in size. Further: potency means the concentration at half of the fitted maximal effect. In a few lines: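 Kinetic calcium-flux fluorescence (2 min, 1 sec intervals) after compound addition in agonist mode. HTR2A-CHO cells were cultured 18 h, then dye-loaded 1 h at 37 C.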
The target in experiment [12] is Muscarinic acetylcholine receptor M1 (Homo sapiens) (UniProt P11229). In words: Cholinergic receptor muscarinic 1 (CHRM1) small molecule agonists, cell-based qHTS assay (AID 1963589). Further: nearly all actives have a fitted effect of over 35% in size. The method in brief:
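Agonist-mode qHTS in CHO cells stably carrying human muscarinic M1. Intracellular calcium is tracked by fluorescence every second after compound transfer; each compound runs at 15 concentrations in three independent runs.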

The target of experiment [13] is Beta-2 adrenergic receptor (Homo sapiens) (UniProt P07550). In words: Adrenergic beta2 receptor (ADRB2) small molecule antagonists, cell-based qHTS assay (AID 1963592). Further: series mostly up to about 92 µM; nearly all actives have a fitted effect of over 50% in size. The method in brief:
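Cells (CHO, stable ADRB2 overexpression) incubated 18-20hr at 37C; compounds added from DMSO; agonist mix (1nM isoproterenol, 100uM IBMX, 25uM Ro-20-1724) added; 0.5hr RT; d2-cAMP and anti-cAMP-cryptate added; 1hr RT; 665/615 nm read.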

Experiment [14] addresses D(2) dopamine receptor (Homo sapiens) (UniProt P14416). Nature of the experiment: Dopamine D2 receptor (DRD2) small molecule agonists, cell-based qHTS assay (AID 1963594). Further: nearly all actives have a fitted effect of over 35% in size. In a few lines: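 cAMP accumulation in DRD2-HEK293 cells measured by HTRF after 1 h detection; compounds added 10 min before NKH477 (200nM […]) forskolin-analogue stimulation, 30 min at room temperature, with Ro20-1724 present at 0.1 mM final.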

Experiment [15] addresses Muscarinic acetylcholine receptor M1 (Homo sapiens) (UniProt P11229). In words: Cholinergic receptor muscarinic 1 (CHRM1) small molecule antagonists, cell-based qHTS assay (AID 1963588). Further: nearly all actives have a fitted effect of over 40% in size. Further: potency means the concentration at half of the fitted maximal effect. The method in brief: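 CHRM1-CHO calcium-flux assay, antagonist mode. Cells were seeded 18 h, dye-loaded 1 h at 37 C and given compound for 5 min at RT, then acetylcholine was added at 50nM. FDSS fluorescence was read 3 min; 15 concentrations, three runs.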

A short description of experiment [16]: cAMP Responsive Elements (CRE) small molecule agonists, cell-based qHTS assay (AID 1963590). The method in brief: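 Agonist mode qHTS in CRE-bla HEK 293T cells: compounds dosed from DMSO for 3 h at 37 C/5% CO2, followed by LiveBLAzer B/G FRET substrate for 2 h at room temperature.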
For experiment [17], the target named is Beta-2 adrenergic receptor (Homo sapiens) (UniProt P07550). Nature of the experiment: Adrenergic beta2 receptor (ADRB2) small molecule agonists, cell-based qHTS assay (AID 1963593).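 Further: CHO cells stably overexpressing human ADRB2.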 In a few lines:
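CHO cells stably over-expressing ADRB2 were plated overnight at 37C, then dosed with compounds plus a stimulation mix containing 100uM IBMX and 25uM Ro-20-1724 for 0.5hr at room temperature. cAMP was measured by HTRF competition, 1hr.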

Experiment [18] concerns the target D(2) dopamine receptor (Homo sapiens) (UniProt P14416). In words: Dopamine D2 receptor (DRD2) small molecule antagonists, cell-based qHTS assay (AID 1963595; active means well fitted inhibition curve with a large enough effect in the signal ratio in the repeat runs, with a control signal flat; the % refers to the signal ratio). The method in brief:
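DRD2-HEK293; 0.1 mM Ro20-1724; cpd 10 min RT; NKH477 200 nM + quinpirole 12 nM, 30 min RT; HTRF cAMP (cAMP-d2/anti-cAMP cryptate), 665/620 nm ratio after 1 h.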

Experiment [19] is described as follows: cAMP Responsive Elements (CRE) small molecule antagonists, cell-based qHTS assay (AID 1963591; active means well fitted inhibition curve with a large enough effect in the signal ratio in the repeat runs, not every such curve was filed as active; the % refers to the signal ratio). The method in brief: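 Antagonist mode: test compounds are co-incubated with the adenylyl cyclase activator NKH477 (0.25 uM final) on CRE-bla HEK293T cells for 3 h at 37 °C, followed by LiveBLAzer substrate loading.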

“And” between values parts separate entries of the source, which are not always exact repeats. Identical values can stand only once. Results filed as inconclusive are left out. The source made the active and inactive calls. Unless noted, the call rests on the fitted dose curve.

Chain of 5-hydroxytryptamine receptor 2A (Homo sapiens) (P28223 whole entry, looked up): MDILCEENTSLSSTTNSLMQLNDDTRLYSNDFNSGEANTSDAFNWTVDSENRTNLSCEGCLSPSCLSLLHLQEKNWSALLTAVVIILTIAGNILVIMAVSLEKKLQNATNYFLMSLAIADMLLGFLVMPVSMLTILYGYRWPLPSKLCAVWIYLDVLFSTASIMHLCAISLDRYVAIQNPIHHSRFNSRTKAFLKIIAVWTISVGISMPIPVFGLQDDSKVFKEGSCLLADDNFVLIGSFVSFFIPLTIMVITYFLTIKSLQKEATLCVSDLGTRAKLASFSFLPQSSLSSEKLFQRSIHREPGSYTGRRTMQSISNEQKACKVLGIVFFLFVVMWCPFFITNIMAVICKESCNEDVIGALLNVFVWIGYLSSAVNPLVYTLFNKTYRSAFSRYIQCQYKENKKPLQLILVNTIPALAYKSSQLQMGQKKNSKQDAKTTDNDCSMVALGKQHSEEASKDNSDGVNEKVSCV
Chain of D(2) dopamine receptor (Homo sapiens) (P14416 whole entry, looked up): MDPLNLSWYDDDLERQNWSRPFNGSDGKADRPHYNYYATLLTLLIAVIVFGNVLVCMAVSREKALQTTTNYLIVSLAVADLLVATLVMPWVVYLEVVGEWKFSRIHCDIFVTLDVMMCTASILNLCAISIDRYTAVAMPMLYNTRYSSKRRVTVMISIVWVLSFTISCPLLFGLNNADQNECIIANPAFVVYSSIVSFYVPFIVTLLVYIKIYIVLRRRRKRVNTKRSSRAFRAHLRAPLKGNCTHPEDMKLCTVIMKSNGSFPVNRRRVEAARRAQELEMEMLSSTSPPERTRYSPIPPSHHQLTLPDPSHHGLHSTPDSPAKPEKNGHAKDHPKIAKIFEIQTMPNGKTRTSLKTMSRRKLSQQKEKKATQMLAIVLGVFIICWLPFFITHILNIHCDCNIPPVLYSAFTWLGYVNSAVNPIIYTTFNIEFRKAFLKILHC
Chain of KiSS-1 receptor (Homo sapiens) (Q969F8 whole entry, looked up): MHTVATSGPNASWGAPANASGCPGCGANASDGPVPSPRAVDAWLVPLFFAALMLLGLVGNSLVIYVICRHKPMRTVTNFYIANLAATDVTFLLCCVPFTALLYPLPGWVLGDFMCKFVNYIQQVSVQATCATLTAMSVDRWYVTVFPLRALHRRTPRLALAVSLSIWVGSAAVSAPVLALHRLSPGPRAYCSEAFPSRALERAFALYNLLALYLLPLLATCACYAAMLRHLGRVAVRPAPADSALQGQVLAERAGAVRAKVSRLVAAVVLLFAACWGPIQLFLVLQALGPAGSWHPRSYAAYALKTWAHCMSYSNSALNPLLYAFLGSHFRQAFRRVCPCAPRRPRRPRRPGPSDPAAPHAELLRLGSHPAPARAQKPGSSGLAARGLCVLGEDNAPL
Chain of Muscarinic acetylcholine receptor M1 (Homo sapiens) (P11229 whole entry, looked up): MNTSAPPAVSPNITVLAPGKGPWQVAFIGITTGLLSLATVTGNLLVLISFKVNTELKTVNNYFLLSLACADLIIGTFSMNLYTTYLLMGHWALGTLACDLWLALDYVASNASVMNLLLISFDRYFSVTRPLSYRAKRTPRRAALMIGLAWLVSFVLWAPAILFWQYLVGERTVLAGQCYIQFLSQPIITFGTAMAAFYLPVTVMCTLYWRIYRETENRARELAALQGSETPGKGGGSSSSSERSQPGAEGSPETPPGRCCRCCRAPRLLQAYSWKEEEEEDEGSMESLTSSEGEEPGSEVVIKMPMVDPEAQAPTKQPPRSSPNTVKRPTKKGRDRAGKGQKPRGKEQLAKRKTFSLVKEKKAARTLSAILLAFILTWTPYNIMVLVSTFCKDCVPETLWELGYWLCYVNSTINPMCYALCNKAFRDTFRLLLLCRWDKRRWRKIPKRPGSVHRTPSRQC
Chain of Beta-2 adrenergic receptor (Homo sapiens) (P07550 whole entry, looked up): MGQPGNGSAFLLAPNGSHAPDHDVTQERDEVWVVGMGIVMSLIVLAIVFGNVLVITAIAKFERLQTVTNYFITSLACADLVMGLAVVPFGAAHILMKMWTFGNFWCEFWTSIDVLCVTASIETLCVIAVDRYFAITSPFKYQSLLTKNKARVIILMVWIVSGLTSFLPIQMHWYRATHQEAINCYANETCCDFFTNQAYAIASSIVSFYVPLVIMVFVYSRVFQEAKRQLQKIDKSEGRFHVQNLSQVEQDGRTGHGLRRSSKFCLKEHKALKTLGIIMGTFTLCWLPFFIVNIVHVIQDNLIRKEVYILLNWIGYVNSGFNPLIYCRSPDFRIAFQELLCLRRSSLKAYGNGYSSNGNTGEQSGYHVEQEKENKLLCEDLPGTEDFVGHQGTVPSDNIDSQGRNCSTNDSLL
Chain of Gonadotropin-releasing hormone receptor (Homo sapiens) (P30968 whole entry, looked up): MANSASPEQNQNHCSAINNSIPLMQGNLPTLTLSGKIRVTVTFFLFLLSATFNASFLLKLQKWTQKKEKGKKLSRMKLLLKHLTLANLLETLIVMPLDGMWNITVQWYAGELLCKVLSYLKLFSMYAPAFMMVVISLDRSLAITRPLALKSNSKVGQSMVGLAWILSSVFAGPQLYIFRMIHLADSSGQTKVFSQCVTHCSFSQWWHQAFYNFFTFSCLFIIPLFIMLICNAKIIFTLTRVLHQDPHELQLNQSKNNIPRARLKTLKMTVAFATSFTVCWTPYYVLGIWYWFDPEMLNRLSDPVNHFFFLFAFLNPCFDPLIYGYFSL

Regarding `CC(C)(C)c1ccc(O)c(C(C)(C)C)c1`, the Potency is 27.2 µM (active) and 43.3 µM (active) in experiment [1]; 9.65 µM (active) and 61.1 µM (active) in experiment [2]; 45.8 µM (active) in [7]; 23.7 µM (active) in experiment [10]; 34.5 µM (active) and 27.5 µM (active) in experiment [11]. Also, the Potency result in [3], in experiment [4], in experiment [5], in experiment [6], in [8] and in experiment [9] was “inactive” each time. In addition, the Potency result in experiment [12], in experiment [13] and in [14] was “inactive” in each case.

Regarding `C=C(C)[C@H]1CC=C(C)CC1`, the Potency result in experiment [1], in experiment [2], in experiment [3], in experiment [4], in experiment [5] and in experiment [6] was “inactive” throughout. In addition, the Potency result in experiment [7], in experiment [8], in experiment [9], in experiment [10], in experiment [11] and in experiment [15] was “inactive” throughout. Moreover, the Potency result in experiment [12], in [16], in experiment [13], in experiment [17] and in experiment [18] was “inactive” throughout.

Turning to `O=[N+]([O-])c1ccccc1CCO`, the Potency result in experiment [1], in [2], in [3], in experiment [4], in [5] and in [6] was “inactive” each time. The Potency entry in experiment [7], in experiment [8], in [9], in experiment [10], in [11] and in [12] was “inactive” in each case. In addition, the Potency entry in [19], in experiment [13] and in [14] was “inactive” throughout. For the same molecule, in [15], the Potency is 1.1 nM (active).

With `CCCCOC(O)CC` (stereo unspecified), the Potency entry in experiment [1], in experiment [2], in [3], in experiment [4], in experiment [5] and in experiment [6] was “inactive” throughout. The Potency result in [7], in experiment [8], in experiment [9], in experiment [11], in experiment [15] and in experiment [12] was “inactive” in each case. Further, the Potency result in experiment [19], in [13], in experiment [17], in [14] and in [18] was “inactive” throughout.

Take `CCCCc1ccc2cccc(S(=O)(=O)O)c2c1`: the Potency entry in [1], in experiment [2], in experiment [3], in experiment [4], in experiment [5] and in experiment [6] was “inactive” in each case. For the same molecule, the Potency entry in [7], in [8], in experiment [9], in [10], in [11] and in experiment [12] was “inactive” throughout. Moreover, the Potency entry in experiment [19], in experiment [17], in experiment [14] and in experiment [18] was “inactive” throughout.

`CC(C)c1ccc(C=O)cc1`: the Potency entry in [1], in experiment [2], in [3], in experiment [4], in [5] and in experiment [6] was “inactive” each time. The Potency entry in [7], in experiment [8], in experiment [9], in experiment [10], in experiment [11] and in experiment [15] was “inactive” each time. Further, the Potency result in experiment [12], in [16], in [19], in experiment [13], in [14] and in [18] was “inactive” throughout.

On to `CCCCCC/C=C/C(=O)OC`, for which the Potency result in experiment [1], in experiment [2], in experiment [3], in experiment [4], in experiment [5] and in experiment [6] was “inactive” in each case. Also, the Potency entry in [7], in [8], in experiment [9], in experiment [10], in experiment [11] and in experiment [15] was “inactive” throughout. Besides, the Potency result in [12], in [16], in experiment [19], in [13], in experiment [14] and in [18] was “inactive” each time.
